A selection: hits, their analogues and other compounds. The true share with any hit is near 18%.
TDP1 block – inhibitors of human tyrosyl-DNA phosphodiesterase TDP1 | actives 0.28% (n = 350,000) | Q9NUW8 | recombinant TDP1, AlphaScreen DNA substrate cleavage | AID 485290 | Potency, µM (series often up to 130 µM), usual class: inhibitors; further: nearly all actives have a fitted effect of over 40% in size
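Tdp1 1 nM final; 15 min RT w/ cpd; substrate 15 nM, 5 min; beads 10 ug/ml, 10 min; AlphaScreen read. Neg ctrl: no enzyme.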
VDR inhibitor – inhibitors of human vitamin D receptor | P11473 | VDR-SRC2-3 peptide fluorescence polarization, 2 h | AID 504847 | actives 0.93% (n = 400,000) | Potency, µM, actives largely listed as inhibitors
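Fluorescence polarization assay of small-molecule disruption of VDR binding to coregulator peptide SRC2-3. Compounds and controls pin-transferred, then read after 2 h incubation at ambient room temperature.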
GCN5L2 inh – GCN5L2 (KAT2A) acetyltransferase inhibition | GCN5L2 HAT assay, ThioGlo1 CoA-SH fluorescence | AID 504327 | Q92830 | actives 0.21% (n = 390,000) | Potency, µM (highest dose often 58.9 µM), actives largely listed as inhibitors
Target sequence (Q92830 whole entry, looked up): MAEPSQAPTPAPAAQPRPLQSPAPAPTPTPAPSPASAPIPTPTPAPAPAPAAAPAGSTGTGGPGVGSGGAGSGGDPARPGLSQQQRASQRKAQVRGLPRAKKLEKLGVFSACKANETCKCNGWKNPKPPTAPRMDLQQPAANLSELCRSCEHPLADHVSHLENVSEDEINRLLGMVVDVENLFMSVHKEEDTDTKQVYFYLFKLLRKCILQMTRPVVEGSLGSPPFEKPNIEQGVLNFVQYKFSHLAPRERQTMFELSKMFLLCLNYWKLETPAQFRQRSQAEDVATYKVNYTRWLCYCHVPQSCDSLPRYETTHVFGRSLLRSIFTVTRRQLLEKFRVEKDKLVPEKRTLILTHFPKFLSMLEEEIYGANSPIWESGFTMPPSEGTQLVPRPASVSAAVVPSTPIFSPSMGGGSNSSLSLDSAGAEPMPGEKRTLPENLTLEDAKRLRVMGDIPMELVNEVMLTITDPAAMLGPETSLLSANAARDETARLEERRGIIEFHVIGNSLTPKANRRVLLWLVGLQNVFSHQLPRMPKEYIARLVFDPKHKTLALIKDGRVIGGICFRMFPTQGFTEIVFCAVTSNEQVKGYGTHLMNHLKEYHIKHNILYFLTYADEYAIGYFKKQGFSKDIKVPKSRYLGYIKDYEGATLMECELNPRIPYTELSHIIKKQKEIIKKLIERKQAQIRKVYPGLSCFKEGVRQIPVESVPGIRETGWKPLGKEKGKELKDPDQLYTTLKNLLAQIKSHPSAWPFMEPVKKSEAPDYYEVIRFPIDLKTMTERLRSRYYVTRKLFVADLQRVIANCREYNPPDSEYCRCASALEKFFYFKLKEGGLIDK
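qHTS, 1536-well. 20nM enzyme, pH 7.5 HEPES/EDTA/Tween-20 buffer; 15 min compound preinc., RT. Start: 75uM H3(1-25), 70uM AcCoA, 50uM ThioGlo1. Read Ex340/Em540 at t=0 (autofluorescence flag) and t=20 min.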
DT40 TDP1 no CPT – qHTS for Inhibitors of human tyrosyl-DNA phosphodiesterase 1 (TDP1): qHTS in cells in absence of CPT; DT40 Tdp1-/- hTDP1 cells, no CPT, ATP luminescence, 48 h; Potency, µM (series often up to 46.2 µM), hits mostly inhibitors; actives 15% (n = 420,000); further: nearly all actives have a fitted effect of over 55% in size
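A cellular qHTS used chicken DT40 cells lacking endogenous Tdp1 but carrying stably transfected human TDP1. Compounds were applied without camptothecin, and cell growth kinetics were judged by ATP-dependent luminescence after ≥48 hr.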
PLK1 PBD block – blocks phosphopeptide binding to human PLK1 polo-box domain; Potency, µM, hits mostly inhibitors; actives 2.8% (n = 360,000); Plk1 PBD binding of FITC phosphopeptide, fluorescence polarization; further: series mostly up to about 57 µM; nearly all actives have a fitted effect of over 65% in size
DT40 TDP1 CPT – growth inhibition of DT40 Tdp1-/-;hTDP1 cells with camptothecin (screen for TDP1 inhibitors). chicken DT40 Tdp1-/-;hTDP1 cells + 20 nM CPT, ATP luminescence, 48 h. Potency, µM (titrated, usually from 46.2 µM), actives largely listed as inhibitors. actives 12% (n = 420,000); further: nearly all actives have a fitted effect of over 55% in size
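Chicken DT40 Tdp1-/- cells stably complemented with human TDP1 were seeded at 400 cells/well in medium containing 20 nM camptothecin, exposed to pin-transferred compounds, and grown at 37 °C for at least 48 hr. Viability was read as ATP luminescence.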
A number is an active result; - = inactive; ? = inconclusive; . = no result given; ! = not active in a repeat; [ ] = another dose, or the depositor's remark. The call rests on the fitted dose curve; in most records, active means well fitted curve in the direction sought with a large enough effect; inconclusive means small, poorly fitted or top-dose-only effect, or another doubt; inactive means no such curve, though single readings can be large; an effect the other way counts as inactive or inconclusive.

SMILES	TDP1 block	VDR inhibitor	GCN5L2 inh	DT40 TDP1 no CPT	PLK1 PBD block	DT40 TDP1 CPT
O=[N+]([O-])c1ccc(NN=Cc2ccccc2O)nc1	.	-	.	5.8µM	-	5.8µM
Cc1ccc(S(=O)(=O)N2CCN(c3ccccc3)CC2)cc1C(=O)NC1CCCCC1	-	-	-	?	-	-
c1ccc(-c2onc(-c3ccco3)c2-c2ccc3c(c2)OCO3)cc1	.	-	-	11µM!	-	10µM!
CC(=O)c1ccc(OCC(=O)N2CCCCC2)cc1	.	.	.	-	.	-
CCOc1cc2c(cc1OCC)C(CC(=O)OC)N(C(=O)Nc1cc(C)cc(C)c1)CC2 (centres undefined)	-	-	-	-	.	-
O=C(Nc1ccc2ccccc2c1)N1CCCN(CCOc2ccccc2)CC1	-	-	-	4.1µM	-	4.6µM
O=C(NCC(c1ccc(Cl)cc1)N1CCCCC1)c1ccccc1 (centres undefined)	-	-	-	14.6µM	.	13µM
Cc1cc(/C=C2/NC(=O)N(Cc3ccccc3F)C2=O)c(C)n1-c1ccccn1	-	-	-	-	-	-
COc1ccc(-c2nc(SCC(=O)c3ccc(Br)cc3)n[nH]2)cc1	-	-	-	?	.	?
COc1ccc(C2(CNC(=O)c3ccc(OC)c([N+](=O)[O-])c3)CCCCC2)cc1OC	-	-	-	21µM	-	?
CC(=O)c1ccc(-c2ccc(C(=O)N(C)Cc3nc4ccccc4c(=O)[nH]3)o2)cc1	-	-	-	23.1µM	-	?
Cc1ccc(S(=O)(=O)/C=C\C#N)cc1	-	2.8µM	28µM	0.67µM	.	0.6µM
Cc1ccc2sc(N(CCCN(C)C)C(=O)c3ccc(S(=O)(=O)N(C)C4CCCCC4)cc3)nc2c1C	.	-	-	5.8µM	-	9.2µM
CCOCC(=O)Nc1c(C(=O)N2CCN(c3ncccn3)CC2)oc2ccccc12	-	-	-	12µM	?	?
Cc1ccc(OCCNC(=O)c2ccccc2F)cc1	.	-	-	-	-	-
CC(=O)C(C(C)=O)C(NC(=O)c1cccnc1)(C(F)(F)F)C(F)(F)F	-	?	-	11.6µM	2.67µM	7.31µM
O=S(=O)(Nc1cccc2cccnc12)c1ccccc1	-	-	-	8.2µM	-	13µM
Cc1cc(=O)oc2c(C)c(OC(=O)c3ccco3)ccc12	.	-	.	-	-	-
Cc1cccc(CNC(=O)c2cccc(NC(=O)N3CCSc4ncccc43)c2)c1	-	-	-	?	.	15µM
C[C@H]1CC2[C@@H]3CCC4=CC(=O)C=C[C@]4(C)[C@@]3(F)[C@@H](O)C[C@]2(C)[C@@]1(O)C(=O)CO (some centres undefined)	-	.	.	.	.	.
Cc1cc(C)c2c(N)c(C(=O)c3ccc(Cl)cc3)sc2n1	-	-	-	?	-	?
COC(=O)c1ccccc1NC(=O)c1c(C)oc2ncn(C)c(=O)c12	-	-	-	-	.	-
O=C(NCCCO)c1ccc(CSc2nc3ccccc3[nH]2)cc1	-	-	-	18µM	-	?
O=C(CSc1nnnn1C1CCCCC1)Nc1nc2c(s1)CCCC2	-	-	.	20.6µM	-	14.6µM
COc1ccc(CCNC(=O)CCc2cn(Cc3ccc(F)cc3)c3ccccc23)cc1OC	-	-	-	16µM	.	?
SMILES	TDP1 block	VDR inhibitor	GCN5L2 inh	DT40 TDP1 no CPT	PLK1 PBD block	DT40 TDP1 CPT
COc1cc(-c2nnc(COc3ccc4ccccc4c3)o2)cc(OC)c1OC	-	-	?	25.9µM	-	?
CSCCC(C(=O)Nc1c(C)cccc1C)N1CCN(c2ccc(F)cc2)CC1 (centres undefined)	.	.	.	21µM	-	?
COc1ccc(Cc2nc(C)cc(Cl)n2)cc1[N+](=O)[O-]	-	-	-	-	-	-
CC(C)(C)NC(=O)NC(=O)CN1CCN(Cc2ccccc2)CC1	-	-	-	?	29.9µM	?
Cc1cccc(C)c1OCC(=O)Nc1ccc(N2CCOCC2)cc1	-	-	-	-	-	-
CCCn1c(=O)c2sccc2n2c(CCCC(=O)NCCc3ccc(Cl)cc3)nnc12	-	-	-	21µM	.	?
COc1ccc(-c2ccc3oc(-c4ccc(OC)cc4)c(C#CC4(O)CCCCC4)c3c2)cc1	.	-	.	?	-	?
CCCc1ccc(OCC(=O)Nc2sc3c(c2C(=O)OC)CCCCC3)cc1	-[12.3 µM]	?	-	?	.	-
CC1C(=O)N(Cc2cn(CCC3OCCO3)nn2)CCS(=O)(=O)N1Cc1ccc(-c2ccccc2)cc1 (centres undefined)	.	.	.	?	-	-
O=C(Nc1ccc(NC(=O)c2ccco2)cc1)c1ccco1	-	-	-	-	-	-
CCC(C)OC(=O)c1[nH]c2c(c1C)C(=O)CC(c1ccc(N(C)C)cc1)C2 (centres undefined)	-	-	?	15µM	-	23µM
Cc1ccccc1NC(=O)c1nc(S(C)(=O)=O)ncc1Cl	-	40µM	-	2.3µM	?	2.3µM
Cc1ccc(N(CC(=O)N2CCN(c3cccc(Cl)c3)CC2)S(=O)(=O)c2c(C)noc2C)cc1	-	-	-	?	.	?
Cc1ccc(NC(=O)C(=O)NCC(c2cccnc2)N2CCOCC2)cc1Cl (centres undefined)	-	-	-	?	.	?
O=C(Nc1ccc(Oc2ccccc2)nc1)C1CCN(Cc2ccccc2)CC1	-	-	-	-	-	?
CCOc1cc(C(c2c(C)[nH][nH]c2=O)c2c(C)[nH][nH]c2=O)cc(Br)c1OC	.	-	-	-	?	-
COc1cc(/C=C(\C#N)C(=O)c2ccc(O)c(O)c2)cc(I)c1O	-	?	-	-	-	-
COc1ccc(C(=O)NC2CCCN(Cc3ccccc3F)C2)c(OC)c1OC (centres undefined)	.	-	-	5.2µM	-	?
Cc1occc1C(=O)Nc1cccc(C(=O)NCc2ccccc2)c1	-	-	-	-	-	-
CN(C[C@H](CC1CCCCC1)N(C[C@H](Cc1ccccc1)N(CCc1ccccc1)N=O)N=O)N=O	-	-	-	16µM	-	18µM
Cc1ccccc1N1C(=O)C(Oc2ccc(Cl)cc2)C1CNCCCOC(C)C (centres undefined)	-	-	-	25.9µM	-	?
CCNC(=O)c1cc2c(c(-c3cccc(-c4cccc(C(=O)N(C)C)c4)c3)n1)[C@H](CCO)N(S(=O)C(C)(C)C)C2 (some centres undefined)	.	.	.	?	?	-
COc1ccc(-n2nnnc2C2(C)CCC(=O)N2Cc2ccccc2)cc1 (centres undefined)	.	.	.	-	-	-

Assay outcomes (PubChem)
